Shown are actives, neighbours in structure and some others; about 21% of the full set was active somewhere.
Shiga toxin inh – A qHTS for Small Molecule Inhibitors of Shiga Toxin. Vero cells, Shiga toxin protein synthesis inhibition reporter. inhibition, % at 38.7 µM. 9.2% of 290,000 active; in the data active = inhibition mostly above about 28%, no sharp cut-off; inactive = mostly below about 43%
Pf growth 48h – Primary qHTS for delayed death inhibitors of the malarial parasite plastid, 48 hour incubation; P. falciparum luciferase growth in erythrocytes, 48 h; Potency, µM (series often up to 28.7 µM), usual class: inhibitors; 5.9% of 310,000 active
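Luciferase-expressing parasites in RBCs, 2% Hct / 0.1% parasitemia final; RPMI 1640 + 0.5% Albumax; 37 C, 5% CO2, one generation; luminescence read-out, lower signal = inhibition.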
CHX counter – Cycloheximide Counterscreen for Small Molecule Inhibitors of Shiga Toxin | cell reporter, cycloheximide protein synthesis inhibition counterscreen | 12% of 300,000 active | max response, %; in the data active = max response mostly above about 13%, no sharp cut-off; inactive = mostly below about 14%; note: read at 38.3 µM for the half of the compounds with a filed dose
NS1 function inh – qHTS Assay for Inhibitors of Influenza NS1 Protein Function | Potency, µM (series often up to 46.1 µM) | 0.4% of 270,000 active; calls by dose curve; note: actives are rising curves; nearly all actives have a fitted effect of over 50% in size
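S. cerevisiae expressing influenza A NS1, grown in glucose, washed, then diluted 1:100 into pH 6.0 -URA galactose medium with 23 nl compound. Growth recovery read as OD600; NS1-free strain serves as control.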
SARS PLpro yeast – qHTS of Yeast-based Assay for SARS-CoV PLP | 0.19% of 330,000 active | S. cerevisiae expressing SARS-CoV PLpro, growth rescue | Potency, µM (series often up to 32.9 µM), most hits filed as activators; calls by dose curve; note: nearly all actives have a fitted effect of over 55% in size
Pf growth 96h – Primary qHTS for delayed death inhibitors of the malarial parasite plastid, 96 hour incubation | P. falciparum luciferase reporter growth, 96 h | Potency, µM (doses to about 28.7 µM), usual class: inhibitors | 6.9% of 320,000 active
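Infected RBCs, 2% Hct / 0.05% parasitemia final; luciferase-reporter P. falciparum; cpd 96 h, 37 C, 5% CO2; luciferase detection reagent; luminescence.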
Large screens that a line does not name were inactive. Unless noted, calls come from the whole dose curve; as a rule, active = well fitted inhibition curve with a large enough effect; inconclusive = small, poorly fitted or top-dose-only effect, or another doubt; inactive = no such curve, though single readings can be large or run the other way.

O=C(NNC(=S)Nc1ccccc1)c1cccnc1	Shiga toxin inh 28, CHX counter 20
CCOc1cc(C(=O)Nc2cccc(OCC(=O)N3CCOCC3)c2)cc(OCC)c1OCC	none
Cc1nc(N2CCOCC2)nc(OCCN2CCOCC2)c1[N+](=O)[O-]	none
CSc1ccccc1C(=O)NCCOc1ccccc1C	Pf growth 48h inconclusive (no result: NS1 function inh)
CSCC[C@H](NC(=O)[C@H](CC(C)C)NC(=O)CCNC(=O)[C@@H](NC(=O)[C@H](Cc1ccccc1)NC(=O)[C@H](CO)NC(=O)[C@@H](N)CC(=O)O)C(C)C)C(N)=O	none (no result: Pf growth 48h, NS1 function inh, SARS PLpro yeast, Pf growth 96h)
O=C1c2ccccc2C(=O)N1OCc1c(F)cccc1Cl	CHX counter 21.9
CC(=O)Nc1ccc(NC(=O)C(C)OC(=O)CCc2nc3ccccc3s2)cc1 (stereo not drawn)	none (no result: NS1 function inh)
CCc1cccc(NC(=O)CS(=O)Cc2nc(-c3ccc(C)cc3)oc2C)c1 (stereo not drawn)	none (no result: Pf growth 48h, NS1 function inh)
O=C(Nc1ccc2c(c1)OCO2)c1ccc(NC2CC2)c([N+](=O)[O-])c1	Shiga toxin inh 102, CHX counter 26
CCOc1cc(Cl)c(NC(=O)c2ccco2)cc1OCC	none
O=C(Nc1ccc(CN2CCOCC2)cc1)c1ccc(F)cc1	Shiga toxin inh 59.6, CHX counter 28.5
Nc1ccccc1S(=O)(=O)Nc1cccc2cccnc12	none (no result: Pf growth 48h, NS1 function inh, SARS PLpro yeast, Pf growth 96h)
CCOC(=O)CC(=O)CSc1ncnc2c1nnn2-c1ccccc1	Pf growth 96h inconclusive
CCCCN(C)CCNC(=O)c1cc2c(-c3ccccc3F)nn(C)c2s1	Pf growth 48h inconclusive
C[C@H](CO)N1C[C@H](C)[C@@H](CN(C)C(=O)Nc2ccc(C(F)(F)F)cc2)Oc2c(NC(=O)CCC(F)(F)F)cccc2C1=O	none (no result: Shiga toxin inh, Pf growth 48h, CHX counter, NS1 function inh, Pf growth 96h)
Cc1onc(-c2ccccc2Cl)c1C(=O)OCC(=O)c1ccc2c(c1)OCCO2	Shiga toxin inh 121, CHX counter 59, NS1 function inh inconclusive, Pf growth 96h inconclusive
O=C(Nc1ccc(Cl)c(Cl)c1)Oc1ccc(NC(=O)c2ccco2)cc1	CHX counter 22, Pf growth 96h inconclusive (no result: Pf growth 48h)
CN(C)/C=N/c1ncn(-c2ncc(C(F)(F)F)cc2Cl)n1	Shiga toxin inh 50 (no result: NS1 function inh)
Cc1cccc(NC(=O)CSc2ccc(-c3cccnc3)nn2)c1	Pf growth 48h inconclusive, Pf growth 96h 12µM
Cc1ccc(S(=O)(=O)/N=S(/c2ccccc2)C(C)C)cc1 (stereo not drawn)	none
O=C(NC1CCCC1)C(=O)N(Cc1cccnc1)C(C(=O)NCc1ccco1)c1ccccc1F (stereo not drawn)	none
Cn1cc(C=O)c2ccccc21	Pf growth 96h 10µM
O=C(Nc1cccc2c1CCCC2)c1ccc(Br)o1	none
Cc1cc(C(=O)COc2ccc([N+](=O)[O-])cc2)c(C)n1C1CC1	Shiga toxin inh 36, CHX counter 16, Pf growth 96h inconclusive
CN1C(N)=NC(=O)/C1=C\c1ccc(Br)cc1	CHX counter 13
CCOc1ccc(/C=N/OCC(=O)Nc2ccc(OCc3ccccc3)cc2)cc1OC	CHX counter 17.4, Pf growth 96h inconclusive
Cc1ccc(NC(=O)C(=O)c2cn(CC(=O)N3CCCCC3)c3ccccc23)cc1	Pf growth 96h inconclusive
COc1cc(-c2nnc(COC(=O)CSc3cc(C)c4ccccc4n3)o2)cc(OC)c1OC	Pf growth 48h inconclusive
CC(C)(C)C1CCC(OC(=O)c2ccncc2)CC1 (stereo not drawn)	Pf growth 48h 12µM
N#CC1=C(N)Oc2ccc3ccc(O)cc3c2C1c1ccsc1 (stereo not drawn)	Pf growth 96h inconclusive
Cc1cccc(C(=O)NCC(=O)NCC2COc3ccccc3O2)c1 (stereo not drawn)	Pf growth 48h inconclusive (no result: Shiga toxin inh, CHX counter, NS1 function inh)
CC(OC(=O)c1ccc2ncsc2c1)C(=O)N(C)C1CCCCC1 (stereo not drawn)	none (no result: Shiga toxin inh, CHX counter, NS1 function inh)
c1ccc2c(c1)OCCc1c-2[nH]c2ccccc12	CHX counter 14, Pf growth 96h inconclusive
COc1ccc(/C=C2\SC(=S)N(CCC(=O)NCCCN3CCOCC3)C2=O)cc1	Pf growth 48h inconclusive, CHX counter 13
O=Cc1c(Cl)nc2ccccn12	none
O=C(N/N=C(\Cc1ncc[nH]1)c1ccccc1)c1cccnc1	Pf growth 48h 9.3µM, Pf growth 96h inconclusive (no result: NS1 function inh)
Nc1c(S(=O)(=O)O)cc(Nc2ccc(Nc3nc(Cl)nc(Nc4ccc(S(=O)(=O)O)cc4)n3)c(S(=O)(=O)O)c2)c2c1C(=O)c1ccccc1C2=O	none (no result: Shiga toxin inh, Pf growth 48h, CHX counter, SARS PLpro yeast, Pf growth 96h)
COc1ccc(C2/C=C\CN(C(=O)CC(C)(C)C)C(C)C(=O)N2Cc2ccc(F)cc2)cc1 (stereo not drawn)	none (no result: Pf growth 48h, NS1 function inh, SARS PLpro yeast, Pf growth 96h)
Cc1cc(NC(=O)C(C)C)ncc1NC(=O)c1ccco1	none
COc1ccc(C2=NOC3(CC(=O)N(c4ccc5ccccc5c4)C3=O)C2)c(OC)c1 (stereo not drawn)	none
COc1c(C)cc(C(=O)C2CCCN(C(=O)c3cc(C4CC4)[nH]n3)C2)cc1C (stereo not drawn)	Pf growth 48h inconclusive, Pf growth 96h inconclusive
CCCCCCN1C=CC(=C/C=C(\C#N)C(=O)OCC)C=C1	Pf growth 48h 10µM, Pf growth 96h 13µM
Cc1cc(C)n(-c2ccc(C(=O)NC3CCCCC3)cc2)n1	Shiga toxin inh 40 (no result: NS1 function inh)
CC(C)(C)c1ccc(OCCC(=O)OCC(=O)NC2CCS(=O)(=O)C2)cc1 (stereo not drawn)	none (no result: Shiga toxin inh, CHX counter, NS1 function inh)
Cc1nc(CS(=O)(=O)c2ccc(Cl)cc2)cc(Sc2ccccc2Cl)n1	Pf growth 48h inconclusive, Pf growth 96h inconclusive
Cc1ccc(Nc2ccc(-n3ccnc3)nn2)cc1C	Pf growth 48h inconclusive, CHX counter 22, Pf growth 96h 10µM
COC(=O)CCCNC(=O)c1ccc(OC2CCN(CCc3ccccc3)CC2)cc1	none
COc1ccc(CCC(=O)Nc2ccc(Cl)c(S(=O)(=O)N3CCCC3)c2)cc1	Pf growth 48h 9.3µM, Pf growth 96h inconclusive
CSc1nc(N)nc2c1ncn2CC(=O)NCCNc1ccc([N+](=O)[O-])cn1	none (no result: Shiga toxin inh, Pf growth 48h, CHX counter, NS1 function inh, Pf growth 96h)
S=C(c1ccc(-c2ccc(Cl)cc2)o1)N1CCCCC1	Shiga toxin inh 95.5, CHX counter 39.1
Cc1ccc(C=Nc2ccc(N(C)C)cc2)o1	Shiga toxin inh 109, Pf growth 48h inconclusive, CHX counter 24, Pf growth 96h 0.93µM
O=S(=O)(c1ccccc1)N1CCC2(CC1)OCCN2S(=O)(=O)c1cccs1	Pf growth 48h inconclusive, Pf growth 96h inconclusive (no result: Shiga toxin inh, CHX counter, NS1 function inh)
COc1cc(NC(=O)c2cc(C)no2)cc(OC)c1OC	none
Cc1ccc(NC(=O)CCCc2ccccc2)nc1	Shiga toxin inh 89, CHX counter 44
